The list is not random: actives were taken first. Their share in the collection is about 6.7%.
Pf Dd2 inh – P. falciparum Dd2 growth inhibition. SYBR Green, 72 h; stronger effect = lower value. activity change, % at 10 µM. actives 2.3% (n = 94,000). AID 1159554; in the data active means activity change below about -80%; inconclusive means no clear call, values can overlap the other calls
Tcruzi prolif – T. cruzi proliferation inhibition. T. cruzi beta-gal in NIH3T3, GalScreen luminescence, 90 h. inhibition, % at 8.34 µM. actives 5.9% (n = 77,000);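 active means mean inhibition above about 93%, with at least 55% of replicates each passing it, limit read from the data, passing the limit was not always enough; inconclusive means only one of those two conditions holds; inactive means neither condition holds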
C diff HTS – blocks growth of Clostridium difficile; Clostridium difficile clinical isolate growth, OD600, 24 h; stronger effect = lower value; growth activity, negative = inhibition, % at 16 µg/mL (by protocol); actives 0.25% (n = 86,000); AID 1259249;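 active means mean growth activity at or below -80% and every replicate also at or below -80%; inconclusive means mean at or below -80% but some replicate above -80%; inactive means mean growth activity above -80%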;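 further: 0% = DMSO wells and -100% = levofloxacin 16 µg/mL wells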
* marks the source's active call; other numbers are inactive results; ? = inconclusive; nt = no result shown; ! = not active in a repeat.

SMILES	Pf Dd2 inh	Tcruzi prolif	C diff HTS
CCc1cnc(N2[C@H](C#N)[C@@H](c3ccccc3)[C@@H]2CO)s1	14.2	36.3	0.7
CCC(=O)N[C@H]1C=C[C@@H](CC(=O)OC)O[C@@H]1CO	-1.4	63.3	nt
C[C@H]1CN([C@@H](C)CO)S(=O)(=O)c2ccc(C#Cc3ccncc3)cc2O[C@@H]1CN(C)S(=O)(=O)c1ccc(F)cc1	-88.0*	98.4	-2.4
COc1ccc2c3c([nH]c2c1)[C@H](CO)NCC31CCN(C(=O)c2ccccc2)CC1	-84.1*	nt	0.8
CCCNC(=O)N(C)C[C@H]1Oc2ncc(/C=C/c3ccccc3)cc2C(=O)N([C@H](C)CO)C[C@@H]1C	-47.3	93.3	1.8
Cc1cc(C(=O)Nc2cccc3c2O[C@@H](CN(C)S(=O)(=O)c2ccccc2)[C@H](C)CN([C@H](C)CO)C3=O)n(C)n1	20.9	8.0	-1.0
C[C@@H]1CN([C@H](C)CO)C(=O)c2cc(NS(=O)(=O)c3ccc(Cl)cc3)ccc2O[C@@H](C)CCCCO[C@@H]1CN(C)Cc1ccncc1	-51.7	7.4	-6.1
COc1ccc(NC(=O)N(C)C[C@@H]2OCc3ccccc3-c3c(n(C)c4ccccc34)C(=O)N([C@@H](C)CO)C[C@H]2C)c(OC)c1	-77.8	84.7	-2.6
O=C(C[C@@H]1C=C[C@H](NS(=O)(=O)c2ccccc2)[C@@H](CO)O1)N1CCC(Cc2ccccc2)CC1	26.6	nt	-5.8
CO[C@@H]1CN(C)C(=O)c2ccc(NS(=O)(=O)c3cccc(Cl)c3)cc2OC[C@@H](C)NC[C@H]1C	-8.8	13.7	nt
CC(=O)N1CC2(C1)[C@@H](c1ccccc1)[C@@H](CO)N2Cc1cccc(Cl)c1	13.6	nt	4.1
N#C[C@H]1[C@H](c2ccc(C#Cc3ccccc3F)cc2)[C@@H](CO)N1C(=O)C1CCCC1	-86.9*	nt	23.4
COc1ccc2c3c(n(C)c2c1)[C@H](CO)N(Cc1ccccc1OC)CC31CCN(C)CC1	-41.7	nt	1.8
C/C=C/c1ccc(C2[C@@H]3CN(Cc4ccc5c(c4)OCO5)C[C@H]2N3)cc1 (stereo partly drawn)	-94.1*!	nt	2.0
CCC(=O)NC[C@H]1[C@H](c2ccc(-c3ccccc3)cc2)[C@H](CO)N1C(=O)C1CC1	3.9	74.1	-3.9
COc1ccccc1S(=O)(=O)N[C@H]1CC[C@@H](CC(=O)N2CCOCC2)O[C@H]1CO	-3.2	10.7	3.0
C[C@@H]1CN([C@H](C)CO)C(=O)c2cc(NC(=O)c3ccccc3)ccc2O[C@@H](C)CCCCO[C@@H]1CN(C)S(=O)(=O)c1ccc(F)cc1	-85.1*	nt	5.3
O=C(C1CCCC1)N1CC[C@@H]2[C@H]1c1cc(C3=CCCCC3)ccc1N[C@@H]2CO	-91.6*	nt	6.2
COc1ccc(S(=O)(=O)N(C)C[C@H]2OCCCC[C@@H](C)Oc3ccc(NS(=O)(=O)c4ccc(Cl)cc4)cc3C(=O)N([C@H](C)CO)C[C@H]2C)cc1	-90.1*	nt	-1.7
N#C[C@@H]1[C@H](c2ccc(-c3cccnc3)cc2)[C@H](CO)N1C(=O)Nc1ccc(F)cc1	-27.2	35.4	22.8
O=C(C1CC1)N1CC2(C1)[C@@H](c1ccccc1)[C@@H](CO)N2Cc1ccc(Cl)cc1	-26.9	nt	2.1
COc1ccccc1NC(=O)N[C@H]1C=C[C@@H](CC(=O)N[C@H](C)c2ccccc2)O[C@H]1CO	5.4	-41.5	nt
CCCN1C[C@@H](C)[C@H](OC)CN(C)C(=O)c2cc(NC(=O)Nc3cccc(OC)c3)ccc2OC[C@@H]1C	nt	-3.1	nt
C[C@H](CO)N1C[C@H](C)[C@@H](CN(C)C(=O)Nc2cccc3ccccc23)OCCCC[C@H](C)Oc2ccc(NS(C)(=O)=O)cc2C1=O	-22.9	-9.8	-5.8
CO[C@@H]1CN(C)C(=O)c2ccc(NC(=O)c3cnccn3)cc2OC[C@@H](C)N(C)C[C@H]1C	19.0	-8.2	0.3
SMILES	Pf Dd2 inh	Tcruzi prolif	C diff HTS
Cc1cccc(S(=O)(=O)N[C@@H]2CC[C@H](CCn3cc(-c4ccccn4)nn3)O[C@@H]2CO)c1	-9.6	24.6	2.1
COc1ccc2c3c(n(C)c2c1)[C@H](CO)N(C(=O)Nc1ccc(F)cc1)CC31CCN(Cc2ccccn2)CC1	-89.5*	nt	-4.0
O=C(C[C@@H]1C=C[C@@H](NC(=O)C2CCOCC2)[C@@H](CO)O1)NCc1ccccc1Cl	48.0	nt	-1.6
COc1ccc(C#Cc2cnc3c(c2)C(=O)N([C@H](C)CO)C[C@H](C)[C@H](CN(C)C(=O)Nc2cccc(OC)c2)O3)cc1	-30.1	42.1	10.4
C[C@H](CO)N1C[C@H](C)[C@H](CN(C)Cc2ccc(-c3ccccc3)cc2)Oc2ccc(NC(=O)CCN3CCOCC3)cc2CC1=O	-9.0	18.1	4.2
O=C(C[C@@H]1C=C[C@H](NC(=O)c2cccnc2)[C@@H](CO)O1)NCc1ccncn1	-9.6	nt	4.1
O=C(C[C@@H]1C[C@@H]2c3cc(NC(=O)C4CCC4)ccc3O[C@@H]2[C@@H](CO)O1)NCc1ccc2c(c1)OCO2	2.7	7.4	0.1
CCC(=O)Nc1ccc2c(c1)OC[C@@H](C)N(CC1CCOCC1)C[C@H](C)[C@H](OC)CN(C)C2=O	17.1	-5.7	nt
N#C[C@H]1[C@@H](c2ccc(C#CC3CCCC3)cc2)[C@@H](CO)N1S(=O)(=O)Cc1ccccc1	-88.9*	89.5	-13.4
C[C@H](CO)N1C[C@H](C)[C@@H](CN(C)C(=O)c2ccncc2)Oc2ncc(C3=CCCCC3)cc2C1=O	20.5	12.5	-5.5
C[C@H]1CCCCO[C@@H](CN(C)Cc2ccc3c(c2)OCO3)[C@@H](C)CN([C@@H](C)CO)C(=O)c2cc(NC(=O)Cc3ccccc3)ccc2O1	-83.0*	109.4	-3.4
Cc1ccc(S(=O)(=O)N(C)C[C@H]2OCCCC[C@H](C)Oc3ccc(NC(=O)c4ccccc4)cc3C(=O)N([C@H](C)CO)C[C@H]2C)cc1	-81.1*	70.8	nt
C[C@@H]1CCCCO[C@@H](CN(C)S(=O)(=O)c2ccccc2)[C@@H](C)CN([C@@H](C)CO)C(=O)c2cc(NC(=O)Nc3ccc(F)cc3)ccc2O1	-80.9*	86.9	7.9
Cc1ccc(S(=O)(=O)N(C)C[C@H]2OCCCC[C@H](C)Oc3ccc(NC(=O)Nc4ccc(F)cc4)cc3C(=O)N([C@@H](C)CO)C[C@H]2C)cc1	-82.1*	59.4	nt
COc1ccc2c3c(n(C)c2c1)[C@H](CO)N(C(=O)c1ccncc1)CC31CCN(C)CC1	34.2	nt	2.9
Cc1ccccc1S(=O)(=O)N1C[C@@H]2N[C@H](C1)C2c1ccc(-c2ccc(C#N)cc2)cc1 (stereo partly drawn)	-83.8*!	nt	8.4
C[C@@H]1CN([C@@H](C)CO)C(=O)c2cc(C#Cc3cccnc3)cnc2O[C@H]1CN(C)Cc1ccc(F)cc1	-34.3	nt	0.0

Screens from PubChem BioAssay.
